# In PubChem BioAssay (NCATS):
# Records with an inconclusive call do not appear. Entries that show only a call come without a potency. Values without a mark were called inactive. Active and inactive are the calls of the source. Calls come from the whole dose curve; as a rule, active = well fitted curve in the direction sought with a large enough effect; inconclusive = small, poorly fitted or top-dose-only effect, or another doubt; inactive = no such curve, though single readings can be large; an effect the other way counts as inactive or inconclusive.
# Columns and labels:
# [1] = qHTS to identify inhibitors of the type 1 interferon - major histocompatibility complex class I in skeletal muscle: primary screen against the NCATS Mechanism Interrogation Plate v5.0 (MIPE) Libary (AID 1347411); note: nearly all actives have a fitted effect of over 65% in size; note: potency is the fitted concentration of half-maximal effect
# Summary of the method: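 IFN-beta-driven (4 ng/ml) HLA-B-HiBit expression in CRISPR-tagged C25cl48 myoblasts; compounds 11-pt, 1:3, max 46 uM, 24 hr exposure; lytic NanoLuc complementation luminescence.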
# [2] = target: Calcium and integrin-binding protein 1 (Homo sapiens) (UniProt Q99828); assay: Primary qHTS for Identification of Calcium Integrin Binding Protein 1 (CIB1) Competitor (AID 1508620);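 note: GST tagged CIB1 binding a fluorescein labelled alphaIIb integrin peptide tracer; top concentration of the series differs between compounds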
# Summary of the method: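 Fluorescence polarization competition: CIB1-GST (1 uM final) preincubated with compound 15 min at room temperature, then FITC-labeled alphaIIb peptide (100 nM final) added for another 15 min. Polarization read at Ex 480/Em 540.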
# [3] = qHTS to identify inhibitors of the type 1 interferon - major histocompatibility complex class I in skeletal muscle: primary screen against the NCATS Pharmaceutical Collection (AID 1347407);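 note: luminescence of HiBiT knocked into endogenous HLA-B as interferon-induced MHC class I level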
# Summary of the method: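 Immortalized human myoblasts (C25cl48) with HiBiT knocked into endogenous HLA-B*08:01 were stimulated with 4 ng/ml IFN-beta and treated with compounds (8-point, 1:5, top 46 uM final) for 24 h at 37 C; HiBiT lytic luminescence read.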
# [4] = target: Protein phosphatase 1D (Homo sapiens) (UniProt O15297); assay: RapidFire Mass Spectrometry qHTS Assay for Modulators of WT P53-Induced Phosphatase 1 (WIP1) (AID 1347424);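 note: amount of dephosphorylated VEPPL-S-QETFS peptide product formed by WIP1; series mostly up to about 63 µM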
# Summary of the method: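 Mass-spectrometric measurement of dephosphorylated peptide after a 5 min room-temperature reaction of 10 nM WIP1 with 2 uM phosphopeptide, following 1 h compound preincubation in 30 mM MgCl2 buffer.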
# [5] = target: Protein phosphatase 1D (Homo sapiens) (UniProt O15297); assay: Rhodamine-PBP qHTS Assay for Modulators of WT P53-Induced Phosphatase 1 (WIP1) (AID 1347425)
# Summary of the method: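 Steps: enzyme with Rh-PBP sensor and compounds, room-temperature incubation of 1 hr, baseline read, addition of VEPPL-pS-QETFS (10 uM final), kinetic fluorescence reads at 525/598 nm. Activity equals final minus baseline signal.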
# [6] = Primary qHTS for inhibitors of La Crosse Virus (LACV) - induced cell death in SH-SY5Y cells (AID 1508616);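 note: top concentration of the series differs between compounds; higher means more rescue of cells from virus-induced death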
# Summary of the method: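 Screening measures cell viability in LACV-infected SH-SY5Y cultures. Compound was added before virus (0.01 MOI), and ATP was detected by luminescence 6 days later.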
# [7] = Primary qHTS for small molecule stabilizers of the endoplasmic reticulum resident proteome: Secreted ER Calcium Modulated Protein (SERCaMP) assay (AID 1508630)
# Summary of the method: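 The SH-SY5Y reporter protocol was run at 3 concentrations up to 38.3 uM (primary) or 11 concentrations (follow-up): 16 h compound, 100 nM thapsigargin for 4 h, then extracellular luciferase luminescence.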
# Sequence of Calcium and integrin-binding protein 1 (Homo sapiens) (Q99828 whole entry, looked up): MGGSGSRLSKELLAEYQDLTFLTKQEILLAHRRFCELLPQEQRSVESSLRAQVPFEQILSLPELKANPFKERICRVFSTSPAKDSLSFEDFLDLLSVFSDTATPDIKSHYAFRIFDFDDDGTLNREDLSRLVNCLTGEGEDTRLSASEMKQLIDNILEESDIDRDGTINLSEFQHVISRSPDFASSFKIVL
# Sequence of Protein phosphatase 1D (Homo sapiens) (O15297 whole entry, looked up): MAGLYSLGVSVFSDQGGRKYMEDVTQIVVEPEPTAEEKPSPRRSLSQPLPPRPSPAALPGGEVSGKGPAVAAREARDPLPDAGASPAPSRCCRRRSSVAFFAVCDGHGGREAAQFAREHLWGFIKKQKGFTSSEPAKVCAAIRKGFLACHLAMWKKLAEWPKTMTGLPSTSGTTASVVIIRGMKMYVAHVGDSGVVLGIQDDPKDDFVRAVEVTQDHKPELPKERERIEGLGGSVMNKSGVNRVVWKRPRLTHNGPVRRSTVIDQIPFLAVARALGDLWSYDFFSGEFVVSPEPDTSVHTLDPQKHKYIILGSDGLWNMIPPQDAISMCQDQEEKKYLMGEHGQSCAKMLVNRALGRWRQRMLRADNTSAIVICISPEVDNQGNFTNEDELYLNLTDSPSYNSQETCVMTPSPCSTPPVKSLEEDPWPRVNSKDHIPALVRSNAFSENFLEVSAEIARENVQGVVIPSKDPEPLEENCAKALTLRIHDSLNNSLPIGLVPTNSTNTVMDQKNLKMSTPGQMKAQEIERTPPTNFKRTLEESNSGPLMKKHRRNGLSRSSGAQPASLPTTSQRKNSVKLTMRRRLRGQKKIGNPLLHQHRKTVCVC
structure (smiles),measurement,setting,value
O=C1NC(O)CCN1[C@@H]1O[C@H](CO)[C@H](O)[C@H]1O (some centres undefined),Potency,[1],inactive
COC(=O)[C@H](CCCN=C(N)N)NS(=O)(=O)c1ccc(C)cc1,Potency,[1],inactive
same,Potency,[2],inactive
CCCCCCCCCCCC(CC1OC(=O)C1CCCCCC)OC(=O)C(CC(C)C)NC=O (centres undefined),Potency,[1],inactive
same,Potency,[2],inactive
N[C@H]1CN(c2c(F)cc3c(=O)c(C(=O)O)cn(C4C[C@@H]4F)c3c2Cl)CC12CC2 (some centres undefined),outcome,[3],inactive
same,Potency,[4],inactive
same,outcome,[5],inactive
same,outcome,[6],inactive
same,Potency,[2],inactive
O=c1ccn([C@@H]2O[C@H](CO)[C@H](O)[C@@H]2F)c(=O)[nH]1,Potency,[1],inactive
same,Potency,[2],inactive
same,outcome,[7],inactive
C[C@H](NC(=O)Cc1cc(F)cc(F)c1)C(=O)N[C@H](C(=O)OC(C)(C)C)c1ccccc1,Potency,[1],inactive
same,Potency,[2],inactive
same,outcome,[7],inactive
C[C@](Cc1c[nH]c2ccccc12)(NC(=O)OC1C2CC3CC(C2)CC1C3)C(=O)NC[C@H](NC(=O)CCC(=O)O)c1ccccc1 (some centres undefined),Potency,[1],inactive
same,Potency,[2],inactive
same,outcome,[7],inactive
CC[C@@]1([C@@H]2O[C@@H]([C@H]3O[C@@](O)(CO)[C@H](C)C[C@H]3C)C[C@H]2C)CC[C@H]([C@]2(C)CC[C@]3(C[C@H](O)[C@@H](C)[C@@H]([C@@H](C)[C@@H](OC)[C@H](C)C(=O)O)O3)O2)O1,Potency,[1],inactive
same,Potency,[2],inactive
same,outcome,[7],inactive
COc1cc(C[C@@H](CO)[C@H](CO)Cc2ccc(O)c(OC)c2)ccc1O,Potency,[1],inactive
same,Potency,[2],inactive
same,outcome,[7],inactive
O=C(O)CCCCC(CCSCc1ccccc1)SCc1ccccc1 (centres undefined),Potency,[1],inactive
same,Potency,[2],inactive
same,outcome,[7],inactive
O=C(CN1C(=O)C2(CCCC2)NC[C@H]1c1cc(F)cc(F)c1)Nc1ccc2c(c1)C[C@@]1(C2)C(=O)Nc2ncccc21,Potency,[1],inactive
same,Potency,[2],inactive
same,outcome,[7],inactive
C[C@H](O)[C@@H]1C(=O)N2C(C(=O)O)=C(S[C@@H]3CN[C@H](CNS(N)(=O)=O)C3)[C@@H](C)[C@@H]12,Potency,[1],inactive
same,Potency,[2],inactive
same,outcome,[7],inactive
CC(=O)SCC(Cc1ccccc1)C(=O)NCC(=O)OCc1ccccc1 (centres undefined),Potency,[1],inactive
same,Potency,[2],inactive
same,outcome,[7],inactive
FC(F)(F)c1ccc(Nc2nc3ccc(Oc4ccnc(-c5ncc(C(F)(F)F)[nH]5)c4)cc3[nH]2)cc1,Potency,[1],inactive
same,Potency,[2],inactive
same,outcome,[7],inactive
Nc1nc2c(c(=O)[nH]1)N(C=O)[C@H](CNc1ccc(C(=O)N[C@@H](CCC(=O)O)C(=O)O)cc1)CN2,Potency,[1],inactive
same,Potency,[2],inactive
same,outcome,[7],inactive
CC(C)c1cnn2c(NCc3ccccc3)cc(NCCCCCCN)nc12,Potency,[1],26.2 µM (active)
same,Potency,[2],inactive
COc1cc(OC)c(NC(=O)Nc2cc(C)on2)cc1Cl,Potency,[1],inactive
same,Potency,[2],inactive
same,outcome,[7],inactive
O=C(O)c1ccc(Nc2ncc3c(n2)-c2ccc(Cl)cc2C(c2c(F)cccc2F)=NC3)cc1,Potency,[1],inactive
same,Potency,[2],inactive
same,outcome,[7],inactive
c1ccc2c(Oc3nc(Nc4ccc(N5CCOCC5)cc4)c4ncn(C5CCCCC5)c4n3)cccc2c1,Potency,[1],inactive
same,Potency,[2],inactive
same,outcome,[7],inactive
CC(C)Oc1ccc(C(=O)N[C@H](CNC(=O)CN(C)C)Cc2ccc(-c3cn4cccc([C@H](C)O)c4n3)cc2)cc1Cl,Potency,[1],inactive
same,Potency,[2],inactive
same,outcome,[7],inactive
CC(C)C[C@H](NC(=O)[C@@H](NC(=O)c1cccc(-c2ccccc2)n1)[C@@H](C)O)B(O)O,Potency,[1],0.0641 µM (active)
same,Potency,[2],inactive
same,outcome,[7],inactive
Oc1ccc(-c2ccc(-c3cc(Nc4cccc(CNC5CC5)c4)n[nH]3)cc2)c(O)c1,Potency,[1],5.87 µM (active)
same,Potency,[2],inactive
same,outcome,[7],inactive
COc1cc(O)c2c(c1)C1OC1C[C@H](O)[C@H](O)C(=O)C=CC[C@H](C)OC2=O (some centres undefined),Potency,[1],13.1 µM (active)
same,Potency,[2],inactive
Cc1cnc(Nc2ccc(N3CCN(C)CC3)cc2)nc1Nc1cccc(S(=O)(=O)NC(C)(C)C)c1,Potency,[1],11.7 µM (active)
same,Potency,[2],inactive
same,outcome,[7],inactive
O=C1NCCc2[nH]c(-c3ccncc3)cc21,Potency,[1],2.08 µM (active)
same,Potency,[2],inactive
same,outcome,[7],inactive
COc1cc(C(C)C)c(Oc2cnc(NC(CO)CO)nc2N)cc1I,Potency,[1],inactive
same,Potency,[2],inactive
same,outcome,[7],inactive
NC(=O)c1cccc(-c2cccc(OC(=O)NC3CCCCC3)c2)c1,Potency,[1],inactive
same,Potency,[2],inactive
same,outcome,[7],inactive
OC[C@H]1OC(O)C[C@@H](O)[C@H]1O (some centres undefined),Potency,[1],inactive
same,Potency,[2],inactive
same,outcome,[7],inactive
CC(=O)OC[C@@H]1O[C@@H](n2ccc(=O)[nH]c2=O)[C@H](OC(C)=O)[C@H]1OC(C)=O,Potency,[1],inactive
same,Potency,[2],inactive
same,outcome,[7],inactive
O=[N+]([O-])c1cn2c(n1)OC[C@@H](OCc1ccc(OC(F)(F)F)cc1)C2,Potency,[1],inactive
same,Potency,[2],inactive
same,outcome,[7],inactive
C=Cc1c(C)c2cc3nc(cc4[nH]c(cc5nc(cc1[nH]2)C(C)=C5CCC(=O)O)c(CCC(=O)OC)c4C)[C@@]1(C)C3=CC=C(C(=O)OC)[C@H]1C(=O)OC,Potency,[1],inactive
same,Potency,[2],inactive
same,outcome,[7],inactive
